# Measured values reported in the supplement of paper PMC10127200.
# Legend:
# Assay in all cases: Euclidean distance of Cell Painting phenotypic profile (signed KS, 77 features) to DMSO centroid (dimensionless distance); higher = stronger phenotypic change vs DMSO (phenoactivity)
# Conditions in all cases: 48 h; 5 or 10 uM (library dependent)
# 786-O = system: 786-O
# In short: (§1)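 Stained cells were imaged confocally at 20X with 9 fields per well, after 48 h of exposure to library compounds at 10 or 5 uM (set by library; 0.1% DMSO final). The cells were five cancer lines and a healthy fibroblast line. From the images, Harmony extracted 77 features, each expressed as a signed Kolmogorov-Smirnov statistic relative to same-plate vehicle wells. Phenoactivity is measured as Euclidean distance to the median vehicle profile, using plate-position-corrected, correlation-weighted profiles averaged across replicates at the top dose.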
# A549 = system: A549
# In short: as §1
# DU145 = system: DU145
# In short: as §1
# FB = system: FB
# In short: as §1
# HEPG2 = system: HEPG2
# In short: as §1
# OVCAR4 = system: OVCAR4
# In short: as §1
Structure (SMILES),Euclidean distance (786-O),Euclidean distance (A549),Euclidean distance (DU145),Euclidean distance (FB),Euclidean distance (HEPG2),Euclidean distance (OVCAR4)
C/C(=C\c1csc(C)n1)[C@@H]1C[C@@H]2O[C@]2(C)CCC[C@H](C)[C@H](O)[C@@H](C)C(=O)C(C)(C)[C@@H](O)CC(=O)O1 [Epothilone B],2.58,2.49,3.95,2.82,1.98,2.11
CCN1C[C@]2(OC(=O)c3ccccc3NC(C)=O)CC[C@H](OC)[C@@]34[C@@H]2C[C@@H]([C@@H]13)[C@@]1(O)C[C@H](OC)[C@H]2C[C@@H]4[C@]1(O)[C@H]2OC [Lappaconitine],0.914,0.59,,1.1,0.579,1.35
C#C[C@]1(OC(=O)CCCCCC)CC[C@H]2[C@@H]3CCC4=CC(=O)CC[C@@H]4[C@H]3CC[C@@]21C [Norethisterone Enanthate],2.37,2.5,3.85,1.34,2.23,1.22
Cn1cc(C2=C(c3cn(C4CCN(Cc5ccccn5)CC4)c4ccccc34)C(=O)NC2=O)c2ccccc21,1.96,3.16,1.32,0.965,0.683,1.79
